From PubChem BioAssay AID1851 (National Center for Advancing Translational Sciences (NCATS), 2009) come the findings set out here.

Out of some 16,000 compounds screened, about 5,700 (36%) were called active. Another 24% or so got no clear call; they are omitted. Some of the results follow. Unmarked numbers belong to inactive results. Calls follow the shape of the dose curve; as a rule, active = well fitted curve in the direction sought with a large enough effect; inconclusive = small, poorly fitted or top-dose-only effect, or effect the other way; inactive = no such curve, though single readings can be large or run the other way.
% is scaled to controls: 0 for no effect and ±100 for the full control effect.

The assay deals with Cytochrome P450 1A2 (Homo sapiens) (UniProt P05177). In words: Cytochrome panel assay with activity outcomes. Conditions: recombinant CYP, pro-luciferin dealkylation, luminescence, p450-cyp1a2; series mostly up to 57.1 µM.
Chain of Cytochrome P450 1A2 (Homo sapiens) (P05177 whole entry, looked up): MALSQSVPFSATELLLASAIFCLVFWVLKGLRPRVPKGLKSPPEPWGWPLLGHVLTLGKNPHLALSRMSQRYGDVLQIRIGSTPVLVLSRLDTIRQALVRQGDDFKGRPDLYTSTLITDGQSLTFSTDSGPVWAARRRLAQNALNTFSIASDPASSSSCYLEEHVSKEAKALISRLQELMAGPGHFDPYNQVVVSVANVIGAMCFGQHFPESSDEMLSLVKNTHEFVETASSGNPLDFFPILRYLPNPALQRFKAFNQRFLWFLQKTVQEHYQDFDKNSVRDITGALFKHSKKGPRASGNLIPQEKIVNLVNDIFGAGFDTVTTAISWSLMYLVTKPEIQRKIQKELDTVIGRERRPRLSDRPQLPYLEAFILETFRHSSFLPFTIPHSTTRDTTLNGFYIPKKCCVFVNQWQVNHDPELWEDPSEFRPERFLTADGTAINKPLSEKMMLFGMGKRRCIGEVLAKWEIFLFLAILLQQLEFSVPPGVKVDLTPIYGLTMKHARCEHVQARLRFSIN
The AC50 is the midpoint of the concentration-response curve, whichever way the signal moves. Consider `Cc1ccccc1OCC(O)Cn1c(NCc2ccccc2)nc2c1c(=O)[nH]c(=O)n2C` (centres undefined), for which the AC50 entry is “inactive”.
Same read-out and setting: in the case of `Cc1sc(NC(=O)c2ccccc2)c(C(=O)NCCN(C)C)c1C` it was 11.2 µM (active); in that of `COc1ccccc1CN1CCC2(CC1)CCN(C(=O)c1ccco1)CC2`, “inactive”; in that of `CN/C(=C\[N+](=O)[O-])NCCSCc1csc(CN(C)C)n1`, “inactive”.
Still for that read-out and setting: in the case of `c1ccc(-c2ccc(N3CC[C@@]4(CCCNC4)C3)cc2)cc1` it was 12.6 µM (active).
Consider `COc1ccc(OC)c(-c2cc(C(=O)O)c3cc4ccccc4cc3n2)c1`, for which the activity, negative = inhibition is -21.4% [at 2.29 µM].
For the compound `COc1cccc(Cn2c(=O)c(-c3cc(F)cc(F)c3)nc3cnc(N4CCNCC4)nc32)c1`, the AC50 result is “inactive”.
For the compound `CCCC1(C)Nc2ccccc2-c2nc3ccccc3n21` (centres undefined), the AC50 was 8.91 µM (active).
Take `CCCCC1(C)Nc2ccccc2-c2nc3ccccc3n21` (centres undefined): the AC50 is 14.1 µM (active).
Turning to `Cc1cc(NC(=O)CSc2n[nH]c(-c3cccs3)n2)no1`, the AC50 is 2.51 µM (active).
`CN1CCN(c2ncc3nc(-c4cn(C)c5ccccc45)c(=O)n(CCc4ccccc4)c3n2)CC1`: the AC50 entry is “inactive”.
The same measure, in the same setting: the entry for `C[C@@H]1C[C@@H]2[C@H]3CCC4=CC(=O)C=C[C@]4(C)[C@]3(Cl)[C@@H](O)C[C@@]2(C)[C@@]1(O)C(=O)CO` is “inactive”; for `CCOC(=O)c1c(C)n(C)c2ccc(OC)c(NC(=O)CN3CCCCC3)c12` it is 15.8 µM (active).
On the same count and under the same terms, the figure for `COc1cc(C)ccc1OCCCOc1ccccc1Br` is 1.58 µM (active); for `CC(=O)O[C@@H](C)C[N+](C)(C)C` it is “inactive”; for `CCN1CCN(S(=O)(=O)c2ccc(Cl)c(C(=O)Nc3nnc(CC(C)C)s3)c2)CC1` it is “inactive”.
As for `O=c1c(-c2nnc(SCc3ccc(Cl)c(Cl)c3)o2)cccn1Cc1ccccc1`, the AC50 entry is “inactive”.
On to `O=C(/C=C/c1ccc(Cl)cc1)NCCN1CCOCC1`, for which the AC50 result is “inactive”.
In the case of `O=C(c1cccs1)N1CCN(C(=O)C(c2ccccc2)c2ccccc2)CC1`, the AC50 result was “inactive”.
Turning to `C=CCNc1sc(C(=O)c2ccccc2)c(N)c1C#N`, the AC50 is 3.16 µM (active).
Still for that read-out and setting: the figure for `CCCSc1cc(N2CCCC2)nc(-c2ccccc2)n1` is 0.631 µM (active).
As to `Cc1cc(C)c(NC(=O)C2CCCN2C)c(C)c1` (centres undefined), the AC50 result is “inactive”.
On the same count and under the same terms, in the case of `Cc1noc(C)c1C(=O)OCC(=O)NC(c1ccccc1)c1ccccc1` it was “inactive”; in that of `Cc1ccccc1Cn1cnc2c(cnn2C(C)(C)C)c1=O`, “inactive”.
The same measure, in the same setting: in the case of `Fc1ccc(Nc2ncncc2-c2ccoc2)cc1` it was 0.316 µM (active); in that of `Cc1nc(-c2cccnc2)sc1C(=O)Nc1ccc(Cl)cc1`, 2.51 µM (active).
On to `O=C1C2=CC[C@H]3C(=O)N(c4cccc(Oc5ccccc5)c4)C(=O)[C@@H]3[C@@H]2[C@H](O)[C@@H]2O[C@H]12`, for which the activity, negative = inhibition is -1.58% [at 11.4 µM].
With `CCCCCC(=O)Nc1cc2[nH]c(=O)cc(COC)c2cc1C`, the AC50 result was “inactive”.
On the same count and under the same terms, in the case of `CCCCCOc1ccc(OC(=O)c2ccncc2)cc1` it was 12.6 µM (active).
Same read-out and setting: in the case of `CC(C/C=N/NC(=O)COc1cc(Cl)ccc1Cl)c1ccccc1` (centres undefined) it was 0.562 µM (active); in that of `COc1cc2c(cc1OC)C(C(=O)Nc1ccc3c(c1)OCCO3)C(c1cccnc1)N(C)C2=O` (centres undefined), “inactive”.
As to `CC[N+](CC)(CC)CC(=O)Nc1c(C)cccc1C`, the AC50 result is “inactive”.
Turning to `CC(C)(N=NC(C)(C)C(=N)N)C(=N)N`, the activity, negative = inhibition was -4.86% [at 11.4 µM].
For `CCN(CC)CCc1nc(-c2ccccc2)no1`, the half-maximal activity concentration (AC50) is 5.01 µM (active).
With `CN(C)c1ncc2nc(-c3ccc(F)cc3)c(=O)n(Cc3cccs3)c2n1`, the AC50 was 1 µM (active).
For the compound `CCNc1nc(NCC)nc(ON=C(C)C)n1`, the AC50 is 14.1 µM (active).
Consider `c1ccc(-c2noc(CSc3nnnn3C3CCCCC3)n2)cc1`, for which the AC50 was 2.24 µM (active).
Same read-out and setting: the entry for `Cc1noc(C)c1-c1cncnc1N1CCN(C)CC1` is “inactive”; for `C/C(=N\N1CCN(C2c3ccccc3-c3ccccc32)CC1)c1ccncc1` it is 8.91 µM (active).
On the same count and under the same terms, in the case of `COc1ccc(C2C3=C(CC(C)(C)CC3=O)Oc3ncn(CC(C)C)c(=N)c32)cc1` (centres undefined) it was “inactive”; in that of `COc1ccc(-c2nc3cnc(N4CCN(C)CC4)nc3n(CCC#N)c2=O)cc1`, “inactive”.
With `CC(C)CCNC1=NCCCCC1`, the AC50 entry was “inactive”.
For `Cc1noc(C)c1C(=O)N1CCC[C@@]2(CCN(c3ncccn3)C2)C1`, the AC50 entry was “inactive”.
As for `C[C@@]12C[C@H](O)[C@@H]3[C@H](CCC4=CC(=O)CC[C@]43C)[C@H]1CC[C@@H]2c1csc(N)n1`, the activity, negative = inhibition was -9.78% [at 2.29 µM].
On to `COC(=O)N1CCC2(CCCN(C(=O)Nc3ccccc3)C2)CC1`, for which the AC50 result was “inactive”.
Still for that read-out and setting: the entry for `COc1cc(C(=O)NC(=S)Nc2ccc(Cl)c(C(=O)O)c2)cc(OC)c1OC` is “inactive”.
As to `Nc1nc2c(ncn2COCCO)c(=O)[nH]1`, the AC50 result is “inactive”.
`Cc1ccc(C)c(/C(O)=C2/C(=O)C(=O)N(CCN3CCOCC3)C2c2ccco2)c1` (centres undefined): the concentration at half-maximal activity (AC50) was 25.1 µM (active).
On the same count and under the same terms, the entry for `COc1ccc(-n2c(CNC(=O)c3cc(OC)c(OC)c(OC)c3)n[nH]c2=S)cc1` is “inactive”.
Take `COc1ncc2nc(-c3ccccc3)c(=O)n(C)c2n1`: the AC50 is 1.58 µM (active).
Take `CC1(C)CC(=O)C/C(=N/NC(=O)CCCOc2ccc(Cl)cc2Cl)C1`: the AC50 was 15.8 µM (active).
Same read-out and setting: in the case of `O=C(c1csnn1)N1CCC2(CCCN(Cc3ccccc3)C2)CC1` it was “inactive”; in that of `CCCn1c(=O)c2[nH]c(-c3ccc(OCC(=O)NCCN)cc3)nc2n(CCC)c1=O`, “inactive”.
On the same count and under the same terms, the figure for `CCCCOc1ccc(CNn2c(C)nc3ccccc3c2=O)cc1` is 15.8 µM (active); for `C=Cc1c(C)c2cc3nc(cc4[nH]c(cc5nc(cc1[nH]2)C(C)=C5CCC(=O)O)c(CCC(=O)OC)c4C)[C@@]1(C)C3=CC=C(C(=O)OC)[C@H]1C(=O)OC` (tested in a mixture with another compound) it is 3.98 µM (active).
Consider `O=C(CCCN1C(=O)c2cccc3cccc(c23)C1=O)N1CCc2ccccc2C1`, for which the AC50 was 6.31 µM (active).
Still for that read-out and setting: in the case of `COCCNc1ncnc2ccc(-c3ccoc3)cc12` it was 15.8 µM (active).
Same read-out and setting: in the case of `CCOC(=O)N1CCN(C(=O)c2ccc(Cl)c(S(=O)(=O)N3CCOCC3)c2)CC1` it was 6.31 µM (active); in that of `NC(=S)NCCC[C@@H](N)C(=O)O`, “inactive”.
As for `O=C(O)c1ccccc1-c1ccccc1C(=O)Nc1ccccc1`, the AC50 result was “inactive”.
On to `Cc1cccc(CNc2ccnc(-c3cccnc3)n2)c1`, for which the concentration at half-maximal activity (AC50) was 0.126 µM (active).
Still for that read-out and setting: in the case of `CCOC(=O)c1nc(N)sc1C(=O)OCC` it was 7.08 µM (active); in that of `COc1ccc(C(C)(C)C)cc1NC(=O)c1cncc(Br)c1`, 1 µM (active); in that of `COc1ccc(NC(=O)CSc2nnc(Cc3cccn3C)n2CCc2ccccc2)c(OC)c1`, “inactive”.
